Screening results from PubChem BioAssay.
USP17 inh: human USP17-like deubiquitinase inhibition; inhibition, % at 50 µM; purified USP17, Ub-rhodamine cleavage fluorescence, 3 h; hit rate 6.5% among 47,000; AID 1645855; A8MUK1
USP30 inh: human USP30 deubiquitinase inhibition; inhibition, % at 25 µM; purified USP30, Ub-rhodamine cleavage fluorescence; AID 1645860; hit rate 5.3% among 47,000
USP28 block: inhibitors of human USP28 deubiquitinase; purified USP28, Ub-rhodamine cleavage fluorescence, 30 min; inhibition, % at 25 µM; hit rate 3% among 47,000; Q96RU2
USP7 block: inhibitors of human USP7 deubiquitinase; Q93009; purified USP7, Ub-rhodamine cleavage fluorescence; inhibition, % at 20 µM; hit rate 0.3% among 47,000; AID 1645854
USP8 inh: human USP8 deubiquitinase inhibition; inhibition, % at 20 µM; P40818; purified USP8, Ub-rhodamine cleavage fluorescence, 30 min; hit rate 4.2% among 47,000
USP10 inh: inhibitors of human USP10 deubiquitinase; inhibition, % at 20 µM; AID 1645856; Q14694; hit rate 1.1% among 47,000; purified USP10, Ub-rhodamine fluorescence, 60 min
* = called active by the depositor; / = no result shown. The list is not random: actives were taken first. Their share in the collection is about 13%. No stated cut-off is given here; in the data, active means inhibition above about 30%; inactive means the rest.

SMILES	USP17 inh	USP30 inh	USP28 block	USP7 block	USP8 inh	USP10 inh
COc1ccc(N(C)C(=O)c2cc3c(=O)n(C)c4ccccc4n3n2)cc1	29	-38	3	-5	82*	-5
Cc1cnnn1-c1ccc(C(=O)Nc2ccccc2Cl)cc1	1	/	/	/	0	0
Cc1ccc(-n2ncc3c2ncn2c(C)nnc32)cc1C	19	45*	3	4	1	0
NCCCN=C1N[C@@H]2[C@@H](O)[C@@H](O)[C@H](O)[C@@H](CO)N2C1=O	6	5	7	4	-37	0
O=c1c2ccsc2ncn1Cc1ccccc1F	-14	1	32*	/	2	0
CCOc1ccc(NC(=O)Cn2cnc(S(=O)(=O)N3CCc4ccccc43)c2)cc1	80*	11	48*	12	1	6
Cc1cc(C)n(-c2nc3ccccc3nc2N2CCN(c3ccc([N+](=O)[O-])cc3)CC2)n1	-3	13	2	-5	-5	0
Cc1cccc(OCC(O)CNc2nc(C)cc(C)n2)c1 (centres undefined)	-26	-7	-5	1	4	1
COc1ccc(CCNC(=O)CSc2nnc(CNC(=O)COc3ccc(Cl)cc3)o2)cc1OC	46*	34*	25	4	19	2
O=C(Nc1ccc2c(c1)OCCO2)N1CCC2(CC1)Nc1ccccc1-n1cccc12	14	22	19	0	0	5
COc1cc(C2CC(=O)Nc3n[nH]c(-c4ccccc4)c32)cc(OC)c1OC (centres undefined)	0	-1	-1	-2	6	1
Cc1cc2nc(N3CCC(C)CC3)c3ccccc3n2n1	3	28	9	-13	-24	4
O=C(C1CCC1)N1CCC(c2nc3c(nnn3Cc3c(Cl)cccc3Cl)c(=O)[nH]2)CC1	10	36*	19	-18	17	9
Cc1ccc(C(=O)c2cn(CC(=O)Nc3ccc(F)c(F)c3)c3ccc(F)cc3c2=O)cc1	-9	-102	-18	19	-10	12
CCN1CCC2(CN(C(=O)N(C)C)CC23CCN(C(=O)NCc2ccccc2)CC3)C1=O (centres undefined)	-12	-24	-4	2	-46	2
CCOC(=O)N1CCN(C(=O)c2ccc(NCc3ccc(F)cc3)c(S(=O)(=O)Nc3cccc(C(F)(F)F)c3)c2)CC1	13	24	26	8	17	56*
c1ccc(CSc2ncnc3c2nnn3Cc2ccccc2)cc1	9	17	17	-8	7	-2
CCc1ccccc1N1CC(c2nnc(NC(=O)CCc3ccccc3)s2)CC1=O (centres undefined)	30*	-7	-5	1	-10	5
CCOC(=O)c1cnn(-c2nc3ccccc3s2)c1N=CN(C)C	70*	97*	69*	4	11	4
CNc1nc(N(C)C)nc(-n2cnc(SCCOc3ccccc3C)n2)n1	21	/	/	12	3	12
Cc1sc(NC(=O)CN(C)C2CCCCC2)nc1-c1ccc2c(c1)CCN2C(=O)c1cccc(F)c1	12	6	-9	-47	14	14
Cc1c(C)n(-c2ccccc2)c2ncn(CC(=O)N(C)Cc3ccccc3)c(=O)c12	53*	-2	-3	-6	-14	-4
CCn1cc(C(=O)Nc2ccccc2C)c(=O)c2ccc(C)nc21	-11	-148	-31	-1	-13	-3
O=C(CN1CCc2ccccc21)Nc1cc(C(=O)O)ccc1O	6	-12	2	1	49*	0
COc1cccc([C@@H]2C[C@]3(C)NC(=O)CCCC[C@@H]3N2C(=O)c2ccnn2C)c1	11	18	13	4	18	0
COc1ccc(CNCc2cc3c(C)nn(-c4ccccc4)c3[nH]c2=O)cc1	/	-17	11	7	64*	4
Cc1ccc(-c2cc(NC(=O)C(C)C)c(=O)n(CC(=O)Nc3cccc(Cl)c3)n2)cc1	4	5	4	6	24	10
Cc1ccccc1NC(=O)Cn1cncc(-c2nc(-c3ccccc3)cs2)c1=O	60*	-154	-11	3	-10	1
